Compound activity deposited in PubChem BioAssay by National Center for Advancing Translational Sciences (NCATS).
Shown are actives, neighbours in structure and some others; about 7.9% of the full set was active somewhere.
FMDV antiviral – High Throughput Screening for Foot and Mouth Disease Virus Antivirals; FMDV antiviral cell-based qHTS; Potency, µM (series often up to 57.9 µM), for the others: top-dose activity change, negative = inhibition, usual class: inhibitors; hit rate 1.2% among 410,000; AID 1159524, 2015; calls by dose curve; tested in HEK293T cells; note: read-out not given here; potency is the fitted concentration of half-maximal effect; nearly all actives have a fitted effect of over 45% in size
LASV entry inh – qHTS for Inhibitors of binding or entry into cells for Lassa Virus. Lassa virus pseudotype entry inhibition, cell reporter. Potency, µM (top dose mostly 37.9 µM), without a hit: at the highest dose activity change, negative = inhibition, usual class: inhibitors. hit rate 1.2% among 300,000; calls by dose curve; tested in HEK293 cells; note: potency is the fitted concentration of half-maximal effect; nearly all actives have a fitted effect of over 50% in size
MARV entry inh – qHTS for inhibitors of binding or entry into cells for Marburg Virus | Potency, µM (series often up to 37.8 µM), for the others: top-dose activity change, negative = inhibition, hits mostly inhibitors | hit rate 1.8% among 300,000 | Marburg virus pseudotyped entry inhibition, cell reporter; calls by dose curve; tested in HEK293 cells; note: potency is the fitted concentration of half-maximal effect
HCMV antiviral – qHTS Assay for inhibitors of the human cytomegalovirus (HCMV); HFF cells, HCMV-luciferase reporter, 72 h; active compounds read low; activity change, negative = inhibition, % at 57.5 µM; hit rate 4.5% among 410,000; in the data active = activity change below about -60%; inconclusive = no clear call, values can overlap the other calls; inactive = above about -39%
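Inhibition of viral replication was scored as loss of reporter luminescence in HFFs infected with HCMV-luciferase (MOI 1 PFU/cell) for 72 h; compounds tested at 2 doses, normalized to buffer and Salinomycin controls.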
HCV inhibitor – qHTS Assay for Inhibitors of Hepatitis C Virus (HCV) | Huh7.5.1 HCVcc-Cre infection, luciferase reporter, 44 h | Potency, µM (highest dose often 41.8 µM), for the others: at the top dose activity change, negative = inhibition, actives largely listed as inhibitors | hit rate 3.4% among 340,000; active = well fitted inhibition curve with a large enough effect; inconclusive = small, poorly fitted or top-dose-only effect, or another doubt; inactive = no such curve, though single readings can be large or run the other way; note: potency is the fitted concentration of half-maximal effect
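A cell-based infection assay in which seeded cells (1,000 per well) receive test compound after 4 h, are inoculated with HCVcc-Cre at approximately 0.5 moi, and are incubated 44 h before luminescence detection.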
Starred values were filed as active, the others as inactive; ? = inconclusive; . = no result shown; ! = a repeat was not active; [ ] = dose if it differs, or a comment. % is set by controls: 0 for no effect and ±100 for the full control effect.

SMILES | FMDV antiviral | LASV entry inh | MARV entry inh | HCMV antiviral | HCV inhibitor
CN1CCN(Cc2nc3ccccc3c(=O)n2Cc2nc(-c3ccc([N+](=O)[O-])cc3)cs2)CC1 | -13% | ? | ? | ? | ?
COc1cc(C(=O)NC2CCN(C)CC2)ccc1Nc1ncc2c(n1)N(C1CCCCC1)CCC(=O)N2C | 31% | . | . | ? | 1.8µM*
COC(=O)c1[nH]c2cc(OC)ccc2c1NC(=O)CCN1CCN(c2cccc(C)c2C)CC1 | 40µM* | ? | ? | 8 | 6.3µM*
Cc1nnsc1C(=O)NC1CCCc2c1cnn2-c1ccc(F)cc1F (centres undefined) | ? | ? | ? | -92* | ?
S=C1SCN(Cc2cccnc2)CN1Cc1ccccc1 | -15% | 0% | ? | -94* | ?
COC(=O)c1cn(CCOc2ccccc2OC)c2ccccc12 | ? | -17% | ? | -2 | ?
CC(C)Nc1nc(NC(C)C)nc(N(C)C(N)=O)n1 | 5% | 2% | -9% | 51 | -7%
CCOc1ccc(C(=O)Nc2cccc(C(=O)O)c2)cc1Cl | 8.9µM* | ? | ? | 47 | 12%
Cc1ccccc1NS(=O)(=O)c1ccc(F)cc1 | -11% | -10% | 13% | 84 | 10%
CCN1CCCC1CNC(=O)c1cnn(-c2nccc(-c3cc(OC)ccc3OC)n2)c1C (centres undefined) | -3% | . | . | . | .
COCCCN=Cc1c(C)[nH]n(-c2ccc(Br)c(C)c2)c1=O | -51% | 11µM* | ? | 48 | ?
CCOC(=O)N1CCc2c(sc(NCc3cccs3)c2C(=O)Nc2cc(Cl)ccc2OC)C1 | 3% | -4%[46.1 µM] | . | 2 | .
COc1ccccc1-c1ccnc(-n2ncc(C(=O)N[C@H]3CCCCNC3=O)c2C2CC2)n1 | 40% | . | . | . | .
c1ccc2c(CCNc3ncnc4nc[nH]c34)c[nH]c2c1 | ? | ? | -45% | ? | 7.1µM*
COc1ccc(CNc2ncnc3cc(OC)c(OC)cc23)cc1 | -25% | -1% | ? | 1 | ?
COc1ccc(-c2csc(N(CC(C)C)C(=O)c3ccco3)n2)cc1 | -13% | -51%[46.1 µM] | ? | -35 | -3%
Cc1ccc(/C=C2\C(=O)NC(=S)N(c3ccccc3F)C2=O)s1 | ? | ? | ? | -101* | ?
CSc1nc(-c2ccccc2)nc2ccccc12 | . | . | . | 33 | .
Cc1ccc(CNc2ccc3c(c2)OCO3)cc1 | 15% | -22% | ? | . | 10µM*
C[C@H]1CN([C@@H](C)CO)S(=O)(=O)c2ccc(/C=C/c3ccccc3)cc2O[C@H]1CN(C)C(=O)NC1CCCCC1 | -2% | . | . | -63* | .
Cc1ccc(C(C(=O)NC2CCCCC2)N(CC2CCCO2)C(=O)CCCC(=O)Nc2ccccn2)cc1 (centres undefined) | 4% | ? | -24%[46.1 µM] | -71* | -13%
COc1ccccc1Nc1c2c(nc3ccc(NC(=O)c4ccc(N(C)C)cc4)cc13)CCCC2 | -27% | ? | 3.2µM* | -101* | .
CCOC(=O)c1ccc(N2C(=O)c3n[nH]c(-c4ccco4)c3C2c2cccc(O)c2)cc1 (centres undefined) | 25µM* | ? | ? | 14 | .
Cc1nn(-c2ccccc2)c(N2CCCC2)c1/C=N/NC(=O)C1CC1 | -26% | ? | ? | -61* | ?
Cc1ccccc1N(Cc1cc(=O)[nH]c2ccccc12)C(=O)C(C)C | -14% | 2% | ? | 29 | 26%
SMILES | FMDV antiviral | LASV entry inh | MARV entry inh | HCMV antiviral | HCV inhibitor
CC(C)(C)c1ccc(-n2ncc3c2CCCC3NC(=O)c2csnn2)cc1 (centres undefined) | -22% | -11% | 0% | -8 | 5%
CCOC(=O)C1(Cc2ccccc2Cl)CCN(Cc2csc(C(C)=O)c2)CC1 | -22% | ? | ? | -8 | 13µM*
COc1ccccc1-c1nc(C#N)c(N2CCN(Cc3ccccc3)CC2)o1 | ? | -22% | -23% | -33 | 11µM*
COc1ccccc1CNC(=O)Cn1ncc2c(C)n(Cc3ccccc3Cl)c(C)c2c1=O | -24% | ? | 28%[46.1 µM] | -7 | .
Cc1cccc(NC(=O)CSCC(=O)Nc2ccccc2N2CCCC2)c1 | 0% | 17% | ? | -35 | -12%
Cc1ccc(N2CC(NC(=O)Cc3ccc(F)cc3)CC2=O)cc1C (centres undefined) | -5% | 10%[46.1 µM] | . | -39 | .
COc1cc(/C=N/NC(=O)c2cccc(S(=O)(=O)N3CCOCC3)c2)cc(OC)c1O | -26% | -4%[46.1 µM] | -1%[46.1 µM] | 35 | -10%
CCOC(=O)Cn1c(C(F)(F)F)nc2nc(Cl)c(Cl)nc21 | ? | -14%[46.1 µM] | -20% | -98* | ?
Cc1cc(-c2csc(Nc3ccccn3)n2)ccc1F | -33% | ? | ? | 158 | 6.3µM*
CCOC(=O)N(CC)c1ccc(C(O)(C(=O)OCC)C(F)(F)F)cc1 (centres undefined) | -29% | 10µM* | -7% | 77 | -5%
CN(C)S(=O)(=O)c1ccc2c(c1)N(CC(=O)N1CCC(C(N)=O)CC1)CCS2 | -7% | 8%[46.1 µM] | . | 6 | .
Cc1ccc(C(=O)Nc2ccccc2)cc1S(=O)(=O)Nc1ccccc1 | 57% | -4%[46.1 µM] | ? | 2 | .
C=CCc1cc(Cl)ccc1OCCCNC(C)CC (centres undefined) | ? | ? | 2.9µM* | ? | 13µM*
COc1ccc(Cl)cc1NC(=O)CN1CCN(S(=O)(=O)c2ccc(F)cc2)CC1 | -5% | -13% | -3%[46.1 µM] | -27 | -13%
O=c1c2cc(N3CCOCC3)ccc2[nH]c(=S)n1CCCN1CCCCCC1 | -12% | -2% | 18µM* | 11 | ?
CCCC(=O)N1CCN(c2ccc(NC(=O)c3ccc([N+](=O)[O-])o3)cc2Cl)CC1 | 20µM* | ? | ? | -109* | ?
COc1ccc(-c2nc3scc(CCNS(=O)(=O)c4ccc(Oc5ccccc5)cc4)n3n2)cc1OC | 11% | ? | . | -72* | .
CCOC(=O)N1CCC(NS(=O)(=O)c2ccc3c(c2)OCC(=O)N3)CC1 | 37% | 9% | 21% | 19 | -9%
Cc1ccc(C(=O)CSC2=C(C#N)C(c3ccco3)C3=C(CCCC3=O)N2)cc1 (centres undefined) | 0% | ? | ? | -26 | 25µM*
O=C(c1ccc2ccccc2c1)N1CCn2c(nnc2C(=O)N2CCOCC2)C1 | . | . | . | -1 | .
COc1cccc(-c2nc(N3CC(C)CC(C)C3)c3ccccc3n2)c1O (centres undefined) | ? | ? | ? | 62 | 14µM*
Cc1ccc(S(=O)(=O)c2nnn3c2nc(NC(C)C)c2sccc23)cc1 | -15% | -18%[46.1 µM] | . | 1 | .
